Data as given in PubChem BioAssay AID588819 (The Scripps Research Institute Molecular Screening Center, 2011).
Hit rate of the full screen: of about 360,000 compounds, about 320 (0.089%) were called active. Rule as the data show it: active = activation above about 19% (passing the limit was not always enough); inactive = the rest. The full list was thinned out, with actives kept by preference.

Target: Muscarinic acetylcholine receptor M1 (Homo sapiens) (UniProt P11229)
Experiment: CHRM1 PAMs potentiating acetylcholine calcium signal – CHO-K1 cells, Fluo-8 calcium fluorescence, 1536-well, primary screen (AID 588819)
Settings: CHO-K1 hM1, Fluo-8 calcium fluorescence, ACh EC20; at 3 µM; hits give high values; 0% = ACh EC20, 100% = maximal ACh

Muscarinic acetylcholine receptor M1 (Homo sapiens), sequence (P11229 whole entry, looked up): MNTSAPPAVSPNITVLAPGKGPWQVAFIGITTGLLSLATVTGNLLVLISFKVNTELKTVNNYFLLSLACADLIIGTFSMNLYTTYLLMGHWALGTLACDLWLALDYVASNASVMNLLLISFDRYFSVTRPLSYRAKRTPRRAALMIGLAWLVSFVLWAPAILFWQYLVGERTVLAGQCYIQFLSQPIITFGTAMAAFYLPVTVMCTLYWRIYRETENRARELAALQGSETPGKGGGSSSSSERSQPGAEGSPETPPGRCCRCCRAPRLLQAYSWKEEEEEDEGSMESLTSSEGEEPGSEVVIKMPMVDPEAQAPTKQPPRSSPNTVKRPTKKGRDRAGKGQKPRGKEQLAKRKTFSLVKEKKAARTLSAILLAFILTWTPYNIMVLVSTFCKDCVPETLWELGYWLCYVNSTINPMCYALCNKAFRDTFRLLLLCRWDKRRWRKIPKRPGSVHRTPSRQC

activation, active:
CC(C)CCn1cnc2c1c(=O)n(CC(=O)NC(N)=O)c(=O)n2Cc1ccccc1 30.3%, O=C(O)c1cccc(S(=O)(=O)Nc2ccc(O)cc2Sc2nc3ccccc3s2)c1 31.9%, CCCC(=O)Nc1nnc(-c2ccccc2)o1 28.9%, O=C1Nc2ccc(Br)cc2/C1=N/N=C/C1=C(N2CCOCC2)C(=C\c2ccccc2)/CC1 19.2%, Cc1ccc(-c2noc(C3CCCN(C(=O)c4cccc(Cl)c4)C3)n2)o1 (stereo not given) 28.6%, CCOc1ccc(S(=O)(=O)N2CCN(C(=O)c3oc4ccccc4c3C)CC2)cc1 24.4%, COC(=O)c1ccc2nc(C3CCCCC3)c(Cc3cccc(F)c3)n2c1 27%, O=C(O)C1CCN(S(=O)(=O)N2CCOCC2)CC1 29.8%, CC(C)c1nc2ccc(C(=O)O)cc2[nH]1 31.2%, CSCCC(NC(=O)c1ccco1)C(=O)OCC(=O)Nc1ncc(Cl)c(C)c1Cl (stereo not given) 20.9%

activation, inactive:
Cc1ccc(N2CC(C(=O)Nc3cc(Cl)ccc3-n3cncn3)CC2=O)cc1 (stereo not given) 8.82%, Cc1cccc(NC(=O)C2CCCN2S(=O)(=O)c2ccc(F)cc2)c1C (stereo not given) 3.34%, Cc1ccc(CN2CCN(c3ccccc3Cl)CC2)o1 5.74%, COc1ccc(S(=O)(=O)N2CCN(C(=O)c3cc(C)oc3C)CC2)cc1 10.8%, COc1ccc(CCNC(=O)CN(C)S(=O)(=O)c2ccc3nc(C)sc3c2)cc1OC 8.1%, Cc1cc(C)c(S(=O)(=O)c2ccc(F)cc2C)c(=O)[nH]1 2.45%, COCCn1cnc2c1c(=O)n(CC(=O)NN)c(=O)n2Cc1ccccc1 13.3%, Cc1nn(Cc2ccccc2)c(C)c1C(=O)NCCCN1CCCC1=O 3.09%, CCN(CC)CCn1c(=S)[nH]c2ncccc2c1=O 1.96%, CN(C)/C=C/c1c(C#N)c(=O)ncn1Cc1ccccc1 -0.11%, COC(=O)c1ccc2ccccc2c1OC1OC(CO)C(O)C(O)C1NC(C)=O (stereo not given) 9.3%, COC(=O)c1ccc2nc(-c3ccc(Cl)cc3)c(Cc3cccc(F)c3)n2c1 -0.44%, CCOC(=O)N1CCN(c2c(NCCCN3CCCC(C)C3)c(=O)c2=O)CC1 (stereo not given) 5.95%, Cc1cccc(C)c1NC(=O)C1(N(C(=O)c2ccccn2)c2ccc(O)cc2)CCCCC1 -1.06%, CCOC(=O)C1CCN(C(=O)c2oc3ccc(S(=O)(=O)N4CCCCCC4)cc3c2C)CC1 1.16%, CCOC(=O)C(=O)C1C(=O)Nc2ccccc21 (stereo not given) 1.1%, CC(C)N1CCC(N2CCN(Cc3cccnc3)CC2CCO)CC1 (stereo not given) 7.42%, O=C(/C=C/c1ccccc1)Nc1nnc(SCC(=O)c2ccc3ccccc3c2)s1 1.55%, O=C(c1ccc(F)cc1)N1CCCC(c2nc(-c3cccs3)no2)C1 (stereo not given) 6.3%, CC(C)Cn1cnc2c1c(=O)n(CC(=O)NN)c(=O)n2Cc1ccccc1 4.53%, COc1cc(C(=O)N(C)Cc2cccc(OC)c2OC)ccc1OCC(=O)Nc1cccc(C(F)(F)F)c1 -5.88%, Cc1cc(C)cc(N(CC(=O)NC2CCCC2)C(=O)CCC(=O)Nc2nccs2)c1 1.06%, COCCNC(=S)N(CCc1c(C)[nH]c2ccc(C)cc12)Cc1cccnc1 9.1%, O=C(NCc1cccnc1)C12CC3CC(CC(C3)C1)C2 22.9%, CN=C1SC(C(=O)O)CC(=O)N1C (stereo not given) 7.37%, COc1ccc(C(=O)NCC2CCCN2S(=O)(=O)c2cccs2)cc1OC (stereo not given) 6.88%, CCCCN(CC(=O)NC(C)(C)C)C(=O)C(=O)Nc1ccc2c(c1)OCCO2 7.88%, CC1CC(=O)Nc2ccccc2N1C(=O)COc1ccc2cc(Br)ccc2c1 (stereo not given) 12.5%, O=C(NCc1ccc(Cl)cc1)c1cc(=O)nc2sc(-c3ccccc3)nn12 -4.02%, Oc1cccc(CCc2ccccn2)c1 4.71%, CCN(C(=O)COC(=O)/C=C/c1nc2ccccc2s1)C1CCS(=O)(=O)C1 (stereo not given) -0.52%, Cc1ccc2oc(=O)c3cnn(CC(=O)N4CCN(c5ccccn5)CC4)c3c2c1 -8.22%, COc1cc(NC(=S)N2CCCC(C)C2)c(OC)cc1Cl (stereo not given) 4.79%, Cc1ccc(N2C(=O)c3ccccc3C2(O)c2ncc[nH]2)cc1 (stereo not given) 8.87%, CCc1c(C)nc2ncnn2c1N1CCC(C(=O)NCc2ccc3c(c2)OCO3)CC1 5.91%, Nc1ncnc2c1ncn2[C@@H]1O[C@H](CNC(=O)[C@H](N)Cc2cccnc2)[C@@H](O)[C@H]1O 2.46%, O=C(Cn1nc(Cc2cccnc2)c2ccccc2c1=O)NCC1COc2ccccc2O1 (stereo not given) 9.27%, CCOc1ccc(-n2c(N)c(C(=O)NCC3CCCO3)sc2=S)cc1 (stereo not given) 1.21%, COc1ccc([N+](=O)[O-])cc1N(CC(O)Cn1nnc2ccccc21)S(=O)(=O)c1ccc(C)cc1 (stereo not given) 21.8%, COc1cccc(-c2noc(C3CCCN(C(=O)c4ccc(F)cc4)C3)n2)c1 (stereo not given) 22.6%, CN1/C(=C\C=C2\N=C(c3ccc(F)cc3)OC2=O)C(C)(C)c2ccccc21 -5.26%, COc1ccc(-n2nc3c(c2NC(=O)c2ccc(N4C(=O)CCC4=O)cc2)CSC3)cc1 1.99%, CCn1c(O)c(N=NC2=NC(=O)CS2)c2cc(C)ccc21 -1.89%, CCOc1ccc(N2CC(C(=O)N/N=C/c3sccc3C)CC2=O)cc1 (stereo not given) 1.58%, CC(=O)N/C(=C/c1ccc(OC(F)F)cc1)C(=O)O 6.97%, O=C(Nc1ccc(F)cc1F)N1CCCN(CCOc2ccccc2)CC1 5.19%, CC(Oc1ccccc1F)C(=O)NN (stereo not given) 1.45%, Cc1ccc(S(=O)(=O)N2C3C=CC(C3)C2C(=O)O)cc1 (stereo not given) 1.95%, CCCC(=O)N1CCC1(C)C(=O)NCc1ccc(SC)cc1 (stereo not given) 3.92%, O=C(N/N=C/C=C/c1ccco1)c1cccs1 8.09%, Nc1nnnn1/N=C/c1cccs1 1.93%, CCN(CC(=O)Nc1ccc(OC)cc1)C(=O)c1ccc(Cl)c(S(=O)(=O)N2CCCC2)c1 9.99%, O=C(Cn1nc(C(=O)O)c2ccccc2c1=O)Nc1ccc(F)cc1 1.79%, COC(=O)CC(=O)N1CCN(c2ccc(Cl)c(Cl)c2)CC1 -9.1%, CN(C)CCN(Cc1ccccc1)S(=O)(=O)c1csc(C(N)=O)c1 10.5%, CN1CCC(=NNC(=O)c2ccc(N(Cc3ccc(Cl)cc3)S(C)(=O)=O)cc2)CC1 4.92%, CCOCc1nnc(NC(=O)CSc2ccc(C)cc2)s1 3.8%, COc1ccccc1C(=O)Nc1nc2nc(-c3ccccc3)cc(=O)n2[nH]1 10.9%, CCCCNCCS(=O)(=O)NCc1ccccc1 4.18%, COc1ccc(CN2CC[C@H]3C=CC[C@@H](C(=O)N4CCOCC4)[C@H]3C2=O)cc1OC 1.94%, CCCn1nc(C(=O)OCc2nc(N)nc(Nc3ccccc3C)n2)c2ccccc2c1=O 11.4%, O=C(NCc1csc(-c2cccs2)n1)C1CC1 9.22%, CC1CCN(c2ccc([N+](=O)[O-])c(SCCO)c2)CC1 2.03%, O=C(Cc1ccc(NC(=O)C2CCCN(C(=O)C3CCCCC3)C2)cc1)Nc1cccc(C(=O)N2CCCCC2)c1 (stereo not given) 3.87%, O=C(Cc1ccccc1)NCC1OCCc2ccccc21 (stereo not given) -5.39%, O=C(NCc1ccccc1Cl)C1CCN(S(=O)(=O)N2CCOCC2)CC1 -0.4%, CCOc1ccc2ccccc2c1/C=N/NC(=O)c1c(C)cc(C)[nH]c1=O 7.97%, CCn1c(CN2C(=O)CSc3ccccc32)n[nH]c1=S -0.34%, CC(C)(C)NC(=O)COC(=O)c1cc(Cl)ccc1[N+](=O)[O-] 4.45%, CCC1(CC)NC(=O)N(CC(=O)OCC(=O)NC(=O)c2ccccc2)C1=O 5.54%, CSc1ccc(S(=O)(=O)NCC(=O)OCC(=O)NC2(C#N)CCCCC2)cc1[N+](=O)[O-] 3.7%, CCOC(=O)N1CCN(C(=O)C2CC(c3ccc(F)cc3)=NO2)CC1 (stereo not given) -1.27%, COC(=O)C1=C(C)N(C(C)c2ccccc2)C(=O)/C1=C\c1ccco1 (stereo not given) 3.44%, CC(Sc1nnc2c(n1)C1CCC2(C)C1(C)C)C(=O)Nc1ccccc1 (stereo not given) 11.8%, CC(C)(C)NC(=O)Cn1c(SCC(=O)Nc2nccs2)nc2ccccc21 2.24%, Cc1ccc(N(Cc2ccc(C(=O)Nc3ccccc3C(=O)NCc3ccco3)cc2)S(C)(=O)=O)cc1C -6.42%, COCCNC(=O)NC(=O)COC(=O)C1(c2ccc(Cl)cc2)CC1 -0.78%, CC(C)c1nnc(NC(=O)C2CCCN2S(=O)(=O)c2ccc(Cl)cc2)s1 (stereo not given) 10.2%, Cc1ccc(S(=O)(=O)NC(=O)N2CCCN(Cc3ccc(F)cc3)CC2)cc1 5.25%, COCC(=O)Nc1cc(C(=O)OC)cc(C(=O)OC)c1 7.56%
